40 compounds from PubChem BioAssay (NCATS) can be followed below.

Records with an inconclusive call do not appear. Calls of active or inactive are those of the source. Unless noted, calls follow the shape of the dose curve; as a rule, active = well fitted curve in the direction sought with a large enough effect; inconclusive = small, poorly fitted or top-dose-only effect, or another doubt; inactive = no such curve, though single readings can be large; an effect the other way counts as inactive or inconclusive.

Test [1] can be described thus: A High-Content qHTS Against Drug Library for the Identification of Small Molecules that Inhibit DYT1 Early Onset Primary Dystonia-Associated Cell Pathology (AID 1645839; calls by dose curve; also: potency is read from the fitted curve at half-maximal effect). An outline of the steps: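 Readout: %pathology, the punctate EGFP-TorsinA distribution from imaging, as the primary channel and cell count as the toxicity counterscreen. HEK293 Flp-In cells expressing delE TorsinA were induced with tetracycline and treated with compound for 48 h.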
Background: In qHTS, concentration-response curves come from the screen itself.

Test [2] addresses Cytochrome P450 2C9 (Homo sapiens) (UniProt P11712). Briefly: Cytochrome P450 family 2 subfamily C member 9 (CYP2C9) small molecule antagonists: luciferase biochemical (cell-free) qHTS assay (AID 1645842; active = well fitted curve in the direction sought with a large enough effect in the repeat runs; an effect the other way counts as inactive or inconclusive; also: nearly all actives have a fitted effect of over 55% in size; also: potency is read from the fitted curve at half-maximal effect; as to activity change, negative = inhibition: % is scaled to controls: 0 for no effect and ±100 for the full control effect). An outline of the steps:
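Luminescence, after 20 min with luciferin detection reagent, reflected CYP2C9 turnover during a 1 h NADPH-driven reaction at 37C. Enzyme-substrate mix contained 0.4% bovine serum albumin and was preincubated with compound 10 min at room temperature.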

A short description of test [3]: Primary qHTS for inhibitors of nuclear receptor binding SET domain protein 2 (NSD2) in an isogenic RCH-ACV NSD2 p.E1099K mutant (9B) (AID 1645876). Also: nearly all actives have a fitted effect of over 70% in size. Also: potency is read from the fitted curve at half-maximal effect.
Test [4] can be described thus: Primary qHTS for inhibitors of nuclear receptor binding SET domain protein 2 (NSD2) in an RCH-ACV wild type WT cells (2C) (AID 1645877). Also: nearly all actives have a fitted effect of over 70% in size. Also: potency is read from the fitted curve at half-maximal effect.
Test [5] has as its target Cytochrome P450 3A4 (Homo sapiens) (UniProt P08684). Briefly: Cytochrome P450 family 3 subfamily A member 4 (CYP3A4) small molecule antagonists: luciferase qHTS assay (AID 1645841; active = well fitted curve in the direction sought with a large enough effect in the repeat runs; an effect the other way counts as inactive or inconclusive; also: nearly all actives have a fitted effect of over 45% in size). An outline of the steps:
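P450-Glo CYP3A4 enzyme with proluciferin substrate was preincubated with DMSO-dissolved compounds for 10 min at room temperature. NADPH regeneration solution started a 1 h reaction. Detection reagent stopped it, and luminescence was read after 20 min.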

Test [6] concerns the target Cytochrome P450 2D6 (Homo sapiens) (UniProt P10635). The experiment in a line: Cytochrome P450 family 2 subfamily D member 6 (CYP2D6) small molecule antagonists: luciferase biochemical (cell-free) qHTS assay (AID 1645840; active = well fitted curve in the direction sought with a large enough effect in the repeat runs; an effect the other way counts as inactive or inconclusive; also: nearly all actives have a fitted effect of over 55% in size; also: potency is read from the fitted curve at half-maximal effect; as to activity change, negative = inhibition: % is scaled to controls: 0 for no effect and ±100 for the full control effect). An outline of the steps: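 P450-Glo luminescent screen: recombinant CYP2D6 enzyme–proluciferin substrate mix preincubated with compound 10 min at room temperature, then NADPH regeneration added for 1 h at room temperature. Detection reagent added for 20 min; luciferin light read as relative luminescence units.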

Test [7] concerns the target Catechol O-methyltransferase (Homo sapiens) (UniProt P21964). Briefly: Confirmatory Screen for Target Class Profiling of Small Molecule Inhibitors of Methyltransferases (AID 1745852). As to activity change, negative = inhibition: % is scaled to controls: 0 for no effect and ±100 for the full control effect. The conditions noted are these: MTase-Glo luminescence, SAH detection, recombinant enzyme; measured here: COMT max response; stronger effect = lower value.
Test [8] deals with Guanidinoacetate N-methyltransferase (Homo sapiens) (UniProt Q14353). The description is as above. As to conditions: MTase-Glo luminescence, SAH detection, recombinant enzyme; at 57.3 µM (top of the series).
Test [9] addresses Nicotinamide N-methyltransferase (Homo sapiens) (UniProt P40261). The description is as above. As to conditions: MTase-Glo luminescence, SAH detection, recombinant enzyme; measured here: NNMT max response; stronger effect = lower value.
The target in test [10] is Phenylethanolamine N-methyltransferase (Homo sapiens) (UniProt P11086). The description is as above. As to conditions: MTase-Glo luminescence, SAH detection, recombinant enzyme; measured here: PNMT max response; stronger effect = lower value.
Chain of Phenylethanolamine N-methyltransferase (Homo sapiens) (P11086 whole entry, looked up): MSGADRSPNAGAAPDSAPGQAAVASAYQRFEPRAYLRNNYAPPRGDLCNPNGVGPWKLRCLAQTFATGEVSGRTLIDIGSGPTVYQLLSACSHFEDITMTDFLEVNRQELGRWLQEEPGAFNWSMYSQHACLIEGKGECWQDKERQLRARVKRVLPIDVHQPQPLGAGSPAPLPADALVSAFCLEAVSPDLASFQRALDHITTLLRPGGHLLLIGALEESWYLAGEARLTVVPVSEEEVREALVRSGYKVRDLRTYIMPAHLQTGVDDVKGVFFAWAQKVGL
The target of the next test is Papain (Carica papaya) (UniProt P00784). The experiment in a line: Primary qHTS assay for inhibitors of the protease papain (AID 1645873).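 Also: papain turnover of Z-FR-AMC read as the AMC fluorescence gain over 10 min; % is scaled to controls: 0 for no effect and ±100 for the full control effect.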
Chain of Papain (Carica papaya) (P00784 whole entry, looked up): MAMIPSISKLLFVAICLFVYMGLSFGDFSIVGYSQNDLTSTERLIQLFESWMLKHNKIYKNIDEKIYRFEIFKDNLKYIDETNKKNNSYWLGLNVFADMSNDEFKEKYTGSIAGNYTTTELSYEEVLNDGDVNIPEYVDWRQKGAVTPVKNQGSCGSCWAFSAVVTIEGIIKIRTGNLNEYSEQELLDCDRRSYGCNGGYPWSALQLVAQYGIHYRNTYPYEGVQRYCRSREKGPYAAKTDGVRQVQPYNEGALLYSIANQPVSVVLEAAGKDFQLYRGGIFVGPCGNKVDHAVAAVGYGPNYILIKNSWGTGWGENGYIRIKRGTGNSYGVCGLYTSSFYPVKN

Chain of Cytochrome P450 2D6 (Homo sapiens) (P10635 whole entry, looked up): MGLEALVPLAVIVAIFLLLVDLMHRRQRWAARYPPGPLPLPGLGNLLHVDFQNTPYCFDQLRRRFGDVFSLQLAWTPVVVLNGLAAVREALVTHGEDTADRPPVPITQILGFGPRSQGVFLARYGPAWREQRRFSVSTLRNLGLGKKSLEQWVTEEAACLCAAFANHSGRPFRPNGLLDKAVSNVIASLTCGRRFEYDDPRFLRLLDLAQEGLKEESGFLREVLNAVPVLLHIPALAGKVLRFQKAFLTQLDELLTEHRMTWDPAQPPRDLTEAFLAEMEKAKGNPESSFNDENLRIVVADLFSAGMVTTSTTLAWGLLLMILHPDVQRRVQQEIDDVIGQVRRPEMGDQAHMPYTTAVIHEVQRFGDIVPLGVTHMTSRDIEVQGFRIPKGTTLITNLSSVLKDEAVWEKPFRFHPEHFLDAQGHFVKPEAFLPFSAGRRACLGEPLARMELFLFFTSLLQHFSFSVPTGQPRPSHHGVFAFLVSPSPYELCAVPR
Chain of Cytochrome P450 2C9 (Homo sapiens) (P11712 whole entry, looked up): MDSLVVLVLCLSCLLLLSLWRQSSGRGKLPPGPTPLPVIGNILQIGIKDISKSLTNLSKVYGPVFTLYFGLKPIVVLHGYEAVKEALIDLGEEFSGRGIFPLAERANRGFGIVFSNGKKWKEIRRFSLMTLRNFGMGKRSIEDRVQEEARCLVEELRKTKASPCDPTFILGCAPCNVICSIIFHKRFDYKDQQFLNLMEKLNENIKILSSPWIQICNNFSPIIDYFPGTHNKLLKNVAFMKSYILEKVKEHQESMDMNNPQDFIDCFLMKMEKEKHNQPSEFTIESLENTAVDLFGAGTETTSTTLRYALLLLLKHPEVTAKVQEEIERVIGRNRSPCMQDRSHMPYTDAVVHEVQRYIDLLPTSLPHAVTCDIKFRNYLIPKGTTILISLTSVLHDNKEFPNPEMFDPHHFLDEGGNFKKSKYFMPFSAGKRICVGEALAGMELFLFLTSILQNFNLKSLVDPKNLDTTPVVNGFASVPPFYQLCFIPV
Chain of Nicotinamide N-methyltransferase (Homo sapiens) (P40261 whole entry, looked up): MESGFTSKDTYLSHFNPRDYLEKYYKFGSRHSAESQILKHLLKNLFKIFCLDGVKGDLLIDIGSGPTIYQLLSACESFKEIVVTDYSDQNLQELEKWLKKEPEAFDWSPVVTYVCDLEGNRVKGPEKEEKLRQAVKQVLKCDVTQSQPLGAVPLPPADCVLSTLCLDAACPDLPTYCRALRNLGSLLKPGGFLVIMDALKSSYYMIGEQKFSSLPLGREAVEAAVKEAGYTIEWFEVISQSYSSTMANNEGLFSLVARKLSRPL
Chain of Catechol O-methyltransferase (Homo sapiens) (P21964 whole entry, looked up): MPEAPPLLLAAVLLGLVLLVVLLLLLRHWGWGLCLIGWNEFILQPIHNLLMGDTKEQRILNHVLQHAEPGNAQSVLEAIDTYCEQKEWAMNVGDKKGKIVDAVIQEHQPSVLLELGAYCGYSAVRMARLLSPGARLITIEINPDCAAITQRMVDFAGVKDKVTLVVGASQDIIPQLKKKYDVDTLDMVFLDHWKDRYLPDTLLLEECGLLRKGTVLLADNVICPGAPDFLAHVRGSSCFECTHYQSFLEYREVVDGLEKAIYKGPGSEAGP
Chain of Cytochrome P450 3A4 (Homo sapiens) (P08684 whole entry, looked up): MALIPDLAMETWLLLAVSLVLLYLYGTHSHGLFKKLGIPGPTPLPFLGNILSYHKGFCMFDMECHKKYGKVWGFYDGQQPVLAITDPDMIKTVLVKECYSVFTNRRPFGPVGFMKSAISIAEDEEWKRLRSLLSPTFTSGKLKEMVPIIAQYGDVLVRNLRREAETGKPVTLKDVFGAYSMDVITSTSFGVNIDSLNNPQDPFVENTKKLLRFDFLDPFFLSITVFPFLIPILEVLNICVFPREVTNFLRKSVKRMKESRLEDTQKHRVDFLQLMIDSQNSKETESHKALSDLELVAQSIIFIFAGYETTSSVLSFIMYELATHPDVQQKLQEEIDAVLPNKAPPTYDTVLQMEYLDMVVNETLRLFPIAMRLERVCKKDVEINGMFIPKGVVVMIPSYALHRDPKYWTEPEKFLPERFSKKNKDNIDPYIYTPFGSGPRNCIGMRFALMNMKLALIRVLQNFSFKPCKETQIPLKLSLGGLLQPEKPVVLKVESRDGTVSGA

Turning to `O=C(O)c1ccccc1S`, the Potency entry in [1], in [2], in [3] and in test [4] was “inactive” each time.

Take `CCC1(c2cnc[nH]2)Cc2ccccc2C1`: the Potency entry in test [1] and in test [3] was “inactive” throughout. For the same compound, the Potency in test [2] was 0.871 µM (active).

In the case of `C/C(=N/NC(=O)c1ccncc1)C(=O)O`, the Potency result in test [1], in test [3] and in [4] was “inactive” in each case.

With `N=C(N)c1ccc(OCCCOc2ccc(C(=N)N)cc2)cc1`, the Potency result in [1] and in [5] was “inactive” each time.

Take `CCOC(=O)c1cc(=O)c2c(OCC(COc3cccc4oc(C(=O)OCC)cc(=O)c34)OC(=O)[C@@H](N)CCCCN)cccc2o1`: the Potency result in [1], in test [3] and in test [4] was “inactive” in each case.

With `O=C1c2ccccc2CCc2ccccc21`, the Potency result in [1], in test [2], in test [3] and in test [4] was “inactive” throughout.

`CN1C(=O)c2ccccc2C1=O`: the Potency result in test [1], in [2], in test [3] and in test [4] was “inactive” in each case.

Regarding `Oc1ccccc1`, the Potency result in [1], in test [2], in test [3] and in [4] was “inactive” throughout.

For the compound `c1ccc2occc2c1`, the Potency entry in test [1] and in test [2] was “inactive” in each case.

Turning to `Nc1ccc(O)cc1`, the Potency result in [1], in [3] and in test [4] was “inactive” throughout. Besides, in test [2], the Potency was 15.5 µM (active).

In the case of `Cc1ccc(C(=O)C(=O)O)cc1C`, the Potency entry in test [1], in test [2], in test [3] and in [4] was “inactive” each time.

Turning to `Oc1cccc2[nH]ccc12`, the Potency in test [6] is 15.5 µM (active).

`CC(=O)Nc1ccn(C2COC(COC(=O)c3ccccc3)O2)c(=O)n1` (stereo not given): the Potency result in test [1] and in test [6] was “inactive” in each case. Besides, the values for the Potency in test [3] and in test [4] were 10.6 µM (active) and 5.31 µM (active), respectively.

As to `Cc1ccc(CCn2c3c(c4cc(Cl)ccc42)CN(C)CC3)cn1`, the Potency in test [6] was 2.19 µM (active). The Potency entry in [2] is “inactive”.

Take `CSCC[C@H](NC(=O)[C@H](Cc1c[nH]c2ccccc12)NC(=O)CCNC(=O)OC(C)(C)C)C(=O)N[C@@H](CC(=O)O)C(=O)N[C@@H](Cc1ccccc1)C(N)=O`: the Potency result in test [1], in test [2], in test [3] and in test [4] was “inactive” each time.

In the case of `C1N2CN3CN1CN(C2)C3`, the Potency result in test [6] and in [2] was “inactive” each time.

Regarding `CC(=O)OC[C@H]1O[C@@H](OC(C)=O)[C@H](OC(C)=O)[C@@H]1OC(C)=O`, the Potency entry in test [1], in [2], in test [3] and in [4] was “inactive” throughout.

Take `c1ccc2c(c1)CCc1ccccc1N2`: the Potency result in test [1], in test [3] and in test [4] was “inactive” in each case.

With `CCc1cccc2c(CCO)c[nH]c12`, the Potency entry in test [1], in [2], in test [3] and in test [4] was “inactive” each time.

For `Cc1ccc(O)cc1`, the Potency entry in test [1], in test [3] and in [4] was “inactive” throughout.

Consider `CCN1C(=O)c2ccccc2C1Nc1ccc(OCCN2CCCCC2)cc1` (stereo not given), for which the Potency result in [1], in [2], in test [3] and in test [4] was “inactive” each time. Moreover, the figures for the activity in test [7], in [9] and in test [10] were -0.796%, 1.49% and 0.197%, respectively. In addition, the activity change, negative = inhibition in test [8] is 1.78%.

Take `CC(=O)N1CCN(c2ccc(O)cc2)CC1`: the Potency result in test [1] and in test [2] was “inactive” throughout.

For `CC(C)NCCCC1(C(N)=O)c2ccccc2-c2ccccc21`, the Potency result in [1], in [3] and in test [4] was “inactive” in each case. Besides, in test [6], the Potency is 3.89 µM (active).

With `CN(C)CCCOC1(Cc2ccccc2)CCCCCC1`, the Potency result in test [1], in [2], in test [3] and in test [4] was “inactive” in each case.

With `CCOC(=O)[C@H](CCc1ccccc1)N[C@@H](C)C(=O)N(CC(=O)O)C1Cc2ccccc2C1`, the Potency entry in test [1] was “inactive”. Besides, the Potency in [2] was 19.5 µM (active).

`CCN1CCN(C(=O)N[C@@H](C(=O)N[C@@H]2C(=O)N3[C@@H]2SC(C)(C)[C@H]3C(=O)O)c2ccccc2)C(=O)C1=O`: the Potency entry in test [1], in test [2], in test [3] and in [4] was “inactive” each time.

For `CC(C)(C)c1ccc(O)c(O)c1`, the Potency was 31.6 µM (active) in [1], 2.17 µM (active) in test [3] and 2.17 µM (active) in test [4].

`CC(C)C(C)(C)C(C)(C)C(C)(C)S`: the Potency entry in test [1], in [6], in [3] and in test [4] was “inactive” throughout.

As to `Cc1ccc2c(Cl)cc(Cl)c(O)c2n1`, the Potency result in test [1], in test [6], in [3] and in test [4] was “inactive” throughout.

Consider `CCCCOCCOC(=O)c1cccnc1`, for which the Potency result in test [1], in test [3] and in test [4] was “inactive” each time.

`CCOCCn1c(C2CCN(CCc3ccc(C(C)(C)C(=O)O)cc3)CC2)nc2ccccc21`: the Potency result in [1] and in test [2] was “inactive” throughout.

For the compound `CN(C)CCN1CCN(c2cccc(Cl)c2)C1=O`, the Potency result in [1], in test [2], in test [3] and in test [4] was “inactive” each time.

Take `Cc1nc(C2CCCCC2)c(-c2ccc(S(N)(=O)=O)c(F)c2)o1`: the Potency result in test [1] is “inactive”. Besides, the Potency was 2.19 µM (active) in [2], 11.9 µM (active) in [3] and 13.3 µM (active) in test [4].

For `CCCC(=O)c1cc(O)c(O)cc1O`, the Potency in test [6] is 31.7 µM (active).

Consider `C/C(=C(/OCCOc1ccc(Cl)cc1)c1ccc(Cl)cc1Cl)n1ccnc1`, for which the Potency in test [6] was 0.871 µM (active); in test [2] it was 0.55 µM (active).

Consider `CCCN(CCC)C(=O)C(CCC(=O)OCCCN1CCN(CCOC(=O)Cc2c(C)n(C(=O)c3ccc(Cl)cc3)c3ccc(OC)cc23)CC1)NC(=O)c1ccccc1` (stereo not given), for which, in test [2], the Potency is 3.47 µM (active).

With `Cc1nn(-c2ccccc2)c(C)c1/C=N/N1CCN(Cc2ccccc2)CC1`, the outcome with Papain (Carica papaya) was “inactive”.

On to `CC(CC1c2ccccc2CCc2ccccc21)CN(C)C` (stereo not given), for which the Potency in test [6] is 0.246 µM (active). Moreover, the Potency entry in [2] was “inactive”.

With `COC(=O)C1=C(C)NC(C)=C(C(=O)OCCc2ccc(N3CCN(C(c4ccccc4)c4ccccc4)CC3)cc2)C1c1cccc([N+](=O)[O-])c1` (stereo not given), the Potency result in test [6], in test [3] and in test [4] was “inactive” each time. Also, the Potency in test [2] was 0.55 µM (active).

Take `CCCCCCOC(=O)NC(=N)c1ccc(NCc2nc3cc(C(=O)N(CCC(=O)OCC)c4ccccn4)ccc3n2C)cc1`: the values for the Potency in test [2] and in test [3] were 1.38 µM (active) and 18.6 µM (active), respectively.
